Results filed as inconclusive are left out. Active and inactive are the calls of the source. Calls come from the whole dose curve; as a rule, active = well fitted curve in the direction sought with a large enough effect in the signal ratio in the repeat runs (not every such curve was filed as active); inconclusive = weak or mixed curves, or a change in a side signal; inactive = no such curve, though single readings can be large or run the other way; the % refers to the signal ratio.

Here are results for 40 compounds from PubChem BioAssay (Tox21).

This experiment in a line: qHTS assay to identify small molecule agonists of the NFkB signaling pathway (AID 1159509). The note with it: NFkB-bla ME-180 cells, beta-lactamase FRET ratio, 5 h; series mostly up to 61 µM. An excerpt: National Center for Advancing Translational Sciences [NCATS]
NIH Chemical Genomics Center [NCGC]
U.S. Environmental Protection Agency [EPA]
National Institutes of Environmental Health Sciences [NIEHS]
National Toxicology Program [NTP]
U.S. Food and Drug Administration [FDA]
Transcription factors and their stimulated target gene expression play pivotal roles across many cellular processes including responses to environmental stimuli. Proper regulation of associated pathways is critical to maintain cell health and function. Constitutive activation of transcription factor pathways has been implicated in tumors as it may block cellular functions such as apoptosis and lead to invasion and metastasis. One important transcription factor that stimulates gene expression in response to cytokines, UV radiation, and other stimuli is nuclear factor-kappa B (NFkB). To measure activation of the NFkB pathway, the CellSensor NFkB-bla ME-180 cell line (Life Technologies, Carlsbad, CA) that stably expresses beta-lactamase reporter gene under the regulation of a NF-kB response element was used. This assay allows measurement of the NFkB pathway activity induced by compounds in a ME-180 cell line. This system quantitates NF-kB activity using a FRET-based assay system where beta-lactamase expression disrupts FRET, allowing for fluorescent measurement of activity. This cell line has been used to screen the Tox21 10K compound library and to identify compounds that induce the NFkB pathway activity.
Tox21 Assay Protocol Summary:
NFkB-bla ME-180 cells were dispensed at 2,000 cells/6 uL of assay medium per well into black wall/clear-bottom 1536-well plates using a Multidrop Combi (ThermoFisher Scientific, Waltham, MA) dispenser. After the assay plates were incubated at 37 C and 5% CO2 for an overnight, 23 nL of compounds dissolved in DMSO, positive controls or DMSO only was transferred to the assay plate by a Pintool station (Kalypsys, San Diego, CA). The assay plates were incubated at 37 C and 5% CO2 for 5 hr. One uL of LiveBLAzer B/G FRET substrate (Life Technologies) was added using a Flying Reagent Dispenser (Aurora Discovery, San Diego, CA) and the plates were incubated at room temperature for 1.5 hr. Fluorescence intensity (405 nm excitation, 460 nm and 530 nm emissions) was measured using an Envision plate reader (PerkinElmer, Shelton, CT).
As for `C=CCOC(=O)/C=C\C(=O)OCC=C`, the outcome was inactive.
For the compound `CCn1cc(C(=O)O)c(=O)c2cc(F)c(N3CCNCC3)nc21`, the outcome was inactive.
Then `O=C(O)C(Cc1cc(I)c(O)c(I)c1)c1ccccc1` (stereo not given), with “inactive”; and `CCCCN(CCCC)C(=S)SSC(=S)N(CCCC)CCCC`, with “inactive”; and `CC[C@H](NC(=O)c1cc(F)ccc1NS(=O)(=O)c1cccc2cccnc12)c1ccccc1`, with “inactive”.
The result for `CC(=O)OCC(=O)[C@@]12OC(C)(C)O[C@@H]1C[C@H]1[C@@H]3C[C@H](F)C4=CC(=O)C=C[C@]4(C)[C@@]3(F)[C@@H](O)C[C@@]12C` reads “inactive”; that for `Brc1cc(-c2ccc(Br)c(Br)c2Br)cc(Br)c1Br`, “inactive”; that for `CN(C)CCOC1=Cc2ccccc2Sc2ccc(Cl)cc21`, “inactive”.
The result for `Oc1ccc(Nc2ccccc2)cc1` reads “inactive”; that for `CN(C)C(=O)Nc1ccc(Oc2ccc(Cl)cc2)cc1`, “inactive”; that for `CCOCCn1c(C2CCN(CCc3ccc(C(C)(C)C(=O)O)cc3)CC2)nc2ccccc21`, “inactive”.
With `Cc1oncc1C(=O)Nc1ccc(C(F)(F)F)cc1`, the outcome was inactive.
Take `CCNC(=O)N1CCN(CCCC(c2ccc(F)cc2)c2ccc(F)cc2)CC1`: the outcome was inactive.
Regarding `CC(=O)[C@H]1CC[C@H]2[C@@H]3C[C@H](C)C4=CC(=O)CC[C@]4(C)[C@H]3[C@@H](O)C[C@]12C`, the result was inactive.
Then `CCCCC/C(=C\c1ccccc1)CO`, with “inactive”; and `Cc1ccc(Nc2nccc(N(C)c3ccc4c(C)n(C)nc4c3)n2)cc1S(N)(=O)=O`, with “inactive”; and `CC(C)(C)C(=O)C(Oc1ccc(Cl)cc1)n1ccnc1` (stereo not given), with “inactive”.
Then `CCOC(=O)N1CCC(n2c(=O)[nH]c3cc(Cl)ccc32)CC1`, with “inactive”.
The result for `CCC(C)(C)C1CCC(O)CC1` (stereo not given) reads “inactive”; that for `Nc1ccc(Cl)cc1[N+](=O)[O-]`, “inactive”; that for `N#C/C(=C1\SCC(c2ccccc2Cl)S1)n1ccnc1` (stereo not given), “inactive”.
`O=C(O)c1ccccc1NCCc1ccccc1`: the outcome was inactive.
The result for `O=C(Nc1ccccc1)Nc1ccccc1` reads “inactive”; that for `CCCC(=O)O[C@]1(C(=O)COC(=O)CC)CC[C@H]2[C@@H]3CCC4=CC(=O)CC[C@]4(C)[C@H]3[C@@H](O)C[C@@]21C`, “inactive”; that for `CCC(C(=O)OCCN(CC)CC)c1ccccc1` (stereo not given), “inactive”.
Then `COc1ccc(CCC(=O)c2c(O)cc(O[C@@H]3O[C@H](CO)[C@@H](O)[C@H](O)[C@H]3O[C@@H]3O[C@@H](C)[C@H](O)[C@@H](O)[C@H]3O)cc2O)cc1O`, with “inactive”; and `Fc1ccccc1[C@@H](F)COC1CCC(Nc2ncnc3[nH]ncc23)CC1` (stereo not given in full), with “inactive”.
The result for `NC(=O)N(O)[C@@H]1C=C[C@H](Oc2cccc(Oc3ccc(F)cc3)c2)C1` reads “inactive”; that for `c1cc[c]([Bi]([c]2ccccc2)[c]2ccccc2)cc1`, “inactive”.
`COC(=O)CC(=O)C(C)(C)C`: the result was inactive.
The result for `CC(CCO)CCc1ccccc1` (stereo not given) reads “inactive”; that for `O=C(C(=O)c1ccccc1)c1ccccc1`, “inactive”.
The result for `C[Si]1(C)O[Si](C)(C)O[Si](C)(C)O1` reads “inactive”; that for `CC(COc1ccc(C(C)(C)C)cc1)OS(=O)OCCCl` (stereo not given), “inactive”; that for `O=C(N[C@@H](c1ccccc1)[C@@H]1CCCCN1)c1cccc(C(F)(F)F)c1Cl`, “inactive”.
The result for `CCCCC1C(=O)N(c2ccccc2)N(c2ccc(O)cc2)C1=O` (stereo not given) reads “inactive”.
As for `COC(=O)c1cc(S(N)(=O)=O)ccc1OC`, the outcome was inactive.
Then `COCc1c(C(C)C)nc(C(C)C)c(/C=C/[C@@H](O)C[C@@H](O)CC(=O)O)c1-c1ccc(F)cc1`, with “inactive”; and `O=C(O)Cc1ccc(-c2ccccc2)cc1`, with “inactive”.
`COC(=O)c1cc(Cl)ccc1NS(=O)(=O)C(F)(F)F`: the result was inactive.
